7 compounds from PubChem BioAssay (NCI) can be followed below.

Test systems include SK-MEL-2 melanoma; EKVX NSCLC; SN12C renal; UO-31 renal; TK-10 renal; ACHN renal; CAKI-1 renal; A498 renal; CCRF-CEM leukemia; MOLT-4 leukemia; RPMI-8226 leukemia; OVCAR-8 ovarian; OVCAR-5 ovarian; OVCAR-4 ovarian; SK-OV-3 ovarian; IGROV1 ovarian; OVCAR-3 ovarian; HS 578T breast; NCI/ADR-RES ovarian.
Holding throughout (assay): NCI-60 one-dose screen, 48 h (100 = growth as untreated, 0 = no growth, -100 = all killed)
Common to all, as to conditions: 10 µM unless noted

About 83,000 compounds went through this panel and 20% of them were active in at least one assay; those are over-represented in the sample as a whole.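 Note: values are percent growth. 100 is the growth of untreated cells, values between 100 and 0 indicate rising inhibition; between -100 and 0 indicates cell death.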 Unmarked numbers belong to inactive results. Active and inactive are the calls of the source. The calls were made as follows: active = growth percent below 10; inactive = the rest.

On to `COc1ccc(S(=O)(=O)NCCNc2nccc(-c3c(-c4cccc(F)c4)nc4sccn34)n2)cc1`, for which the growth in the experiment on SK-MEL-2 melanoma was 58.1%; in the experiment on EKVX NSCLC, 39.7%; in the experiment with SN12C renal it was 30.7%; with UO-31 renal, 20.3%; in the experiment with TK-10 renal, 55.8%; in the experiment on ACHN renal, 15.8%. The growth with CAKI-1 renal is 28.2%; in the experiment on A498 renal, 43.1%; in the experiment on CCRF-CEM leukemia, 32.3%; in the experiment with MOLT-4 leukemia, 33.9%; in the experiment on RPMI-8226 leukemia, 27.8%; in the experiment on OVCAR-8 ovarian, 36.6%. Also, the growth is 62.9% in the experiment with OVCAR-5 ovarian; 38.9% with OVCAR-4 ovarian; 54.3% in the experiment with SK-OV-3 ovarian; 14.8% in the experiment with IGROV1 ovarian; 49.1% in the experiment with OVCAR-3 ovarian; 31.4% in the experiment with HS 578T breast. In addition, the growth with NCI/ADR-RES ovarian is 30.3%.
As for `COc1ccc(NC(=O)CSc2nnc(-c3cc(-c4ccccc4)nc4ccccc34)n2-c2ccccc2)cc1`, the growth in the experiment with SK-MEL-2 melanoma was 102%; in the experiment with EKVX NSCLC it was 78.1%; with SN12C renal it was 88.9%; in the experiment on UO-31 renal, 67%; in the experiment on TK-10 renal it was 117%; in the experiment on ACHN renal, 94.6%. In addition, the growth with CAKI-1 renal was 80%; in the experiment with A498 renal, 74.3%; in the experiment with CCRF-CEM leukemia, 86.9%; with MOLT-4 leukemia it was 80.2%; in the experiment on RPMI-8226 leukemia, 90.1%; in the experiment with OVCAR-8 ovarian, 90.4%. Besides, the growth in the experiment on OVCAR-5 ovarian is 99.2%; in the experiment with OVCAR-4 ovarian, 90.3%; in the experiment on SK-OV-3 ovarian it was 102%; with IGROV1 ovarian it was 92.5%; in the experiment with OVCAR-3 ovarian, 103%; with HS 578T breast, 94.7%. In addition, the growth in the experiment on NCI/ADR-RES ovarian is 91.8%.
For `Cc1cc(=O)oc2c1ccc1oc(C#N)c(C)c12`, the growth is 115% in the experiment on SK-MEL-2 melanoma; 93.7% with EKVX NSCLC; 101% in the experiment on SN12C renal; 94.7% in the experiment with UO-31 renal; 89.2% in the experiment on TK-10 renal; 103% in the experiment with ACHN renal. In addition, the growth in the experiment with CAKI-1 renal was 106%; in the experiment with A498 renal, 75.1%; in the experiment on CCRF-CEM leukemia, 6.77% (active); with MOLT-4 leukemia, 102%; with RPMI-8226 leukemia, 88.9%; with OVCAR-8 ovarian, 99.5%. Also, the growth is 92.4% with OVCAR-5 ovarian; 93.1% in the experiment with OVCAR-4 ovarian; 107% in the experiment with SK-OV-3 ovarian; 106% in the experiment with IGROV1 ovarian; 98.6% in the experiment on OVCAR-3 ovarian; 91.2% in the experiment with HS 578T breast. Moreover, the growth in the experiment on NCI/ADR-RES ovarian was 96.2%.
For the compound `Cc1ccc2c(c1)Sc1c(ccc3ccccc13)N2`, the growth in the experiment with SK-MEL-2 melanoma is 116%; with EKVX NSCLC, 72.8%; in the experiment with SN12C renal, 81.8%; in the experiment with UO-31 renal, 60.1%; in the experiment with TK-10 renal it was 127%; with ACHN renal it was 64.5%. In addition, the growth is 73.4% with CAKI-1 renal; 91.7% in the experiment with A498 renal; 67.6% in the experiment with CCRF-CEM leukemia; 32.4% in the experiment with MOLT-4 leukemia; 50.4% in the experiment on RPMI-8226 leukemia; 72.3% with OVCAR-8 ovarian. Further, the growth in the experiment on OVCAR-5 ovarian was 109%; with OVCAR-4 ovarian, 73.5%; with SK-OV-3 ovarian, 73.1%; in the experiment with IGROV1 ovarian, 42.3%; with OVCAR-3 ovarian it was 70.8%; in the experiment with HS 578T breast, 66.4%. The growth in the experiment on NCI/ADR-RES ovarian is 57.3%.
On to `O=C(Nc1ccccc1-c1nc2ccccc2c(=O)[nH]1)c1cc2ccccc2[nH]1`, for which the growth in the experiment on SK-MEL-2 melanoma was 96.4%; with EKVX NSCLC, 78.9%; with SN12C renal, 94.7%; with UO-31 renal, 63.6%; in the experiment on TK-10 renal it was 111%; in the experiment with ACHN renal, 86.7%. Besides, the growth in the experiment on CAKI-1 renal was 81.8%; with A498 renal it was 119%; in the experiment on CCRF-CEM leukemia it was 97.4%; in the experiment with MOLT-4 leukemia, 95.6%; in the experiment with RPMI-8226 leukemia it was 98%; with OVCAR-8 ovarian, 87.4%. Besides, the growth was 95.3% in the experiment on OVCAR-5 ovarian; 105% in the experiment with OVCAR-4 ovarian; 78.4% in the experiment on SK-OV-3 ovarian; 69.2% in the experiment with IGROV1 ovarian; 102% with OVCAR-3 ovarian; 85.8% with HS 578T breast. Moreover, the growth with NCI/ADR-RES ovarian was 98.1%.
With `CC(C)C(=O)Nc1n[nH]c2cc(-c3cccc(NS(=O)(=O)C4CC4)c3)ccc12`, the growth in the experiment on SK-MEL-2 melanoma is 78%; in the experiment with EKVX NSCLC, 71.7%; in the experiment on SN12C renal it was 77.7%; in the experiment on UO-31 renal, 56.7%; in the experiment with TK-10 renal, 94.9%; in the experiment with ACHN renal it was 70%. The growth in the experiment with CAKI-1 renal is 71.2%; in the experiment with A498 renal it was 100%; with CCRF-CEM leukemia, 72.4%; in the experiment on MOLT-4 leukemia it was 57.8%; in the experiment with RPMI-8226 leukemia, 66.1%; in the experiment with OVCAR-8 ovarian, 82.2%. Moreover, the growth in the experiment on OVCAR-5 ovarian was 87.4%; in the experiment with OVCAR-4 ovarian, 52.8%; in the experiment on SK-OV-3 ovarian, 62.3%; in the experiment on IGROV1 ovarian it was 64.6%; in the experiment with OVCAR-3 ovarian, 57.8%; with HS 578T breast, 77.7%. For the same compound, the growth in the experiment with NCI/ADR-RES ovarian was 98.1%.
For `CCCCCCCCCOc1c(OC)cc(C2CC(=O)Nc3c2c(C)nn3-c2nc3ccccc3[nH]2)cc1OC` (stereo not drawn), the growth with SK-MEL-2 melanoma was -40.4% (active); with EKVX NSCLC it was -83.5% (active); in the experiment on SN12C renal it was -33.3% (active); in the experiment on UO-31 renal, -95.5% (active); with TK-10 renal, 4.51% (active); with ACHN renal, -24.6% (active). In addition, the growth is -73.2% (active) in the experiment with CAKI-1 renal; -35.3% (active) in the experiment with A498 renal; 19.1% in the experiment with CCRF-CEM leukemia; 11.2% with MOLT-4 leukemia; 10.1% in the experiment on RPMI-8226 leukemia; -1.61% (active) in the experiment on OVCAR-8 ovarian. The growth with OVCAR-5 ovarian is -68.7% (active); in the experiment on OVCAR-4 ovarian, 1.92% (active); with SK-OV-3 ovarian it was -62.7% (active); with IGROV1 ovarian, -51.1% (active); with OVCAR-3 ovarian, -63.3% (active); with HS 578T breast, -23% (active). The growth in the experiment with NCI/ADR-RES ovarian was -1.8% (active).
